The panel holds about 83,000 compounds, 20% with a hit somewhere; the sample as a whole holds those more often.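 Negative percent growth values reflect cell death: -40 means 40% of the cells present at the start died, and -100 means all died.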 Activity calls are given as the source filed them. Rule for the calls: active = growth percent below 10; inactive = the rest.
How the values were obtained:
Test in all cases: NCI-60 one-dose screen, 48 h (100 = growth as untreated, 0 = no growth, -100 = all killed)
Conditions in all cases: 10 µM unless noted
[1] = tested on: SK-MEL-2 melanoma
[2] = tested on: EKVX NSCLC
[3] = tested on: SN12C renal
[4] = tested on: TK-10 renal
[5] = tested on: ACHN renal
[6] = tested on: CAKI-1 renal
[7] = tested on: A498 renal
[8] = tested on: CCRF-CEM leukemia
[9] = tested on: MOLT-4 leukemia
[10] = tested on: UO-31 renal

Measured: growth

CSC1=Nc2c(c(C)c(-c3ccccc3)n2CCCC(=O)O)C2=NC(=O)C[C@H](C)N12
inactive: [1] 107% | [2] 92.8% | [3] 122% | [4] 118% | [5] 121% | [6] 103% | [7] 128% | [8] 98.4% | [9] 104%

COc1cccc(Nc2ncnc3cc(NC(=O)CCl)ccc23)c1
active: [1] -45.3% | [2] -24.4% | [3] -74.7% | [4] -13.2% | [5] -97.6% | [6] -97.2% | [7] -5.63% | [8] -26.9% | [9] -31%

COc1ccc(-c2cc(-c3ccccc3)nc(N3CCN(CCNc4ccnc5cc(Cl)ccc45)CC3)n2)cc1
active: [1] -9.46% | [3] -43.3% | [4] -13.4% | [6] -24.9% | [8] 3.98%
inactive: [2] 79.9% | [5] 66.3% | [7] 15.3%

CCc1ccc(CCC(=O)Nc2ncc(Cc3cc(Cl)ccc3Cl)s2)o1
inactive: [1] 45.5% | [2] 42.9% | [3] 31.9% | [4] 51% | [5] 33.9% | [6] 23.9% | [8] 10.4% | [9] 14.7%
active: [7] -0.625%

CCN(CC)CCN1C(=O)c2c(c(C)c3c(oc4ccc(O)cc43)c2C)C1=O
inactive: [1] 89% | [2] 83.2% | [7] 91.7% | [9] 10.2%
active: [3] -41.9% | [4] -13.9% | [5] -80.4% | [6] -6.73% | [8] -14.7%

N=C(N)c1ccc(-c2ccc(-c3ccccc3)s2)cc1
inactive: [1] 105% | [2] 84.6% | [3] 70.3% | [4] 108% | [5] 68.3% | [6] 14.5% | [7] 89.1% | [8] 21%
active: [9] -3.58%

Cc1ccc(C)c2c(C)c(C(=O)Nc3cccc(-n4cccn4)c3)oc12
inactive: [1] 66.3% [50 µM] | [2] 53.8% [50 µM] | [3] 70% [50 µM] | [4] 82.1% [50 µM] | [5] 64.9% [50 µM] | [6] 44.6% [50 µM] | [7] 55.6% [50 µM] | [8] 42.4% [50 µM] | [9] 42.2% [50 µM]

CC1(C)CC2=C3C=C[C@@H]4[C@@]5(C)CCC(=O)C(C)(C)[C@@H]5CC[C@@]4(C)[C@]3(C)CC[C@@]2(C(=O)O)C[C@H]1O
inactive: [2] 34.9% | [3] 21.8% | [4] 16.9% | [6] 22.9% | [7] 34.9% | [8] 13.3% | [9] 19.5%
active: [1] 9.89% | [5] 8.49%

NS(=O)(=O)c1ccc(-c2cc(-c3nnc(SCC(=O)Nc4ccc(C(=O)/C=C/c5ccc(Cl)cc5)cc4)n3-c3ccccc3)c3ccccc3n2)cc1
inactive: [1] 105% | [2] 96.2% | [3] 94.9% | [4] 96.4% | [5] 106% | [6] 77.1% | [7] 49.9% | [8] 90.3% | [9] 68.5%

COc1cc2c(c(OC)c1OC)C(=O)CC(c1cccc(NC(=O)c3ccc(C#N)cc3)c1)O2 (stereo not given)
inactive: [1] 69% | [2] 83.8% | [3] 83% | [4] 89.4% | [5] 81.2% | [6] 77.1% | [7] 82.2% | [8] 25.3% | [9] 27%

O=C1c2cccc3cccc(c23)C(=O)N1C/C=C/c1ccc2c3c(cccc13)C(=O)N(CCO)C2=O
inactive: [1] 90.7% | [2] 91.5% | [3] 75.7% | [4] 98.7% | [5] 34.1% | [6] 63.1% | [7] 74.7% | [8] 83.3% | [9] 80%

Cc1ccc(-c2csc(N(C(=O)N3CCN(c4cc5c(cc4F)c(=O)c(C(=O)O)cn5C4CC4)CC3)c3ccccc3)n2)cc1
active: [1] -4.42% | [3] 9.07% | [5] 5.63% | [6] 2.42% | [7] 7.58%
inactive: [2] 20.9% | [4] 20.6% | [8] 21%

CCN1C(=O)N(CC)C2C1NC(=S)N2/N=C/c1ccc(OC)cc1 (stereo not given)
inactive: [1] 65% | [2] 79.6% | [3] 62.6% | [4] 79.8% | [5] 64% | [6] 32.9% | [7] 29.9% | [8] 52.8% | [9] 47.7%

Cc1ccc(NC(=O)Cn2c(Br)nc3c2c(=O)n(C)c(=O)n3C)cc1
inactive: [1] 84.9% | [2] 55.5% | [6] 53% | [8] 40.7%
active: [3] -30% | [4] 9.94% | [5] -66.6% | [7] -6.02%

CCOC(=O)c1c(C)nc2c(c1N)/C(=C/c1ccc(OC)cc1)C(=O)N2Cc1ccccc1
inactive: [1] 64.6% | [2] 75.6% | [3] 57.4% | [10] 56.6% | [4] 97.2% | [5] 71.1% | [7] 74.4% | [8] 48.9% | [9] 15.9%

CCOC(=O)c1ccccc1-c1c2ccc(=[N+](C)C)cc-2oc2cc(N(C)C)ccc12
inactive: [2] 34.5% | [4] 32% | [8] 30.3%
active: [1] 4.77% | [3] 7.33% | [5] 6.36% | [6] -26.9% | [7] 0.621%

C#CCn1cnc2cnc(Nc3cccc(NC(=O)C=C)c3)nc21
active: [8] 1.84% [6.25 µM] | [9] 8.28% [6.25 µM]
inactive: [1] 61.1% [6.25 µM] | [2] 89.2% [6.25 µM] | [3] 90.5% [6.25 µM] | [4] 79.9% [6.25 µM] | [5] 75.3% [6.25 µM] | [6] 83.4% [6.25 µM] | [7] 72% [6.25 µM]

Cc1cccc[n+]1C1c2ccccc2-c2ccccc21
inactive: [1] 90.2% | [2] 93.8% | [3] 94.2% | [4] 89.5% | [5] 107% | [6] 100% | [7] 82.9% | [8] 78.5% | [9] 98.3%

Oc1c(CN2CCC(N3CCCCC3)CC2)cc(Cc2cc(CN3CCC(N4CCCCC4)CC3)c(O)c3ncccc23)c2cccnc12
active: [8] 6.54% | [9] 6.56%
inactive: [1] 41.4% | [2] 26% | [3] 34.2% | [4] 33.5% | [5] 13.8% | [6] 25.5% | [7] 77.7%

N#C/C(=C\c1ccc([N+](=O)[O-])cc1)n1nnc2cc(F)c(F)cc21
active: [3] 4.63% | [4] 6.11% | [5] -74.9% | [8] 4.63% | [9] 3.58%
inactive: [1] 95.9% | [2] 82.1% | [7] 67.6%
